# Tests used:
# Experiment in all cases: DAPPL (digital affinity profiling via proximity ligation, sequencing); 10 mM Tris-HCl pH 7.5, 50 mM NaCl, 1 mM DTT, 4% glycerol, room temperature, 30 min; GST-TFs on glutathione beads, 16-mer random dsDNA library, 0.1% formaldehyde crosslink after washing; high values mean tight binding
# Conditions in all cases: protein: recombinant; tags: N-terminal GST; dsDNA, one strand shown
# ETV1 = ETV1 (Homo sapiens, UniProt P50549 1-477)
# How it was run: (§1)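 Each value of binding signal is a hexamer's read frequency for a factor divided by the same hexamer's frequency in the tag-only sample. Barcoded, bead-captured GST fusions of human transcription factors made in yeast were pooled with that sample and incubated with 200 nmole of a random double-stranded 16-mer DNA library in Tris/NaCl/DTT/glycerol buffer at room temperature for 30 min. Washing, 0.1% formaldehyde crosslinking, proximity ligation, PCR and Illumina NextSeq500 sequencing followed.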
# ERF = target: T1, ERF (Homo sapiens, UniProt P50548 1-548)
# T1 sequence: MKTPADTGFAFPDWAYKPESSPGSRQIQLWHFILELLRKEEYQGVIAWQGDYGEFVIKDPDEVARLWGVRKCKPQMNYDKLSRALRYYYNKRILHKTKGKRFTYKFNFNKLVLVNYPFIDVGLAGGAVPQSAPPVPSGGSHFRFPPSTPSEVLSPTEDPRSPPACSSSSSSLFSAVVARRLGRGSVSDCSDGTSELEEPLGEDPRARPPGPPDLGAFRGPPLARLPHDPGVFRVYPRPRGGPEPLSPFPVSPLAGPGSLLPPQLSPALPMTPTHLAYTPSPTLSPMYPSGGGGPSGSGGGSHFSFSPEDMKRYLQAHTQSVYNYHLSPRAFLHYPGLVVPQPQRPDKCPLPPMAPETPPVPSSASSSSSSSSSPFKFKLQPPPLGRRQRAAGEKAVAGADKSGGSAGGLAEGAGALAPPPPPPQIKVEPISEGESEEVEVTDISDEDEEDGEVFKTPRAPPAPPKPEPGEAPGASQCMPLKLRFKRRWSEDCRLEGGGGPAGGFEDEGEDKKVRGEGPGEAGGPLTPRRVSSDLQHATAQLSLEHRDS
# How it was run: as §1
# ETV3L = target: T2, ETV3L (Homo sapiens, UniProt Q6ZN32 1-361)
# T2 sequence: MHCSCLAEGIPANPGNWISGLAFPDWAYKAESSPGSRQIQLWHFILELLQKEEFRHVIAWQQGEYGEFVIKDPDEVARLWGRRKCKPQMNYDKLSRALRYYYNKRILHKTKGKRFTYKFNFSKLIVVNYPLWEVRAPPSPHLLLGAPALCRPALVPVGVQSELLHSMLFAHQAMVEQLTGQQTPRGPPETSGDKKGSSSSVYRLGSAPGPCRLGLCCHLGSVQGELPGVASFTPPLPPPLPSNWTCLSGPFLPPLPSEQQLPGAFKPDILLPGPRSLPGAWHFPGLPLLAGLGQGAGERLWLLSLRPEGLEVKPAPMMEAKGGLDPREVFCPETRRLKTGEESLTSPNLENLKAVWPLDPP
# How it was run: as §1
# ETS2 = target: T3, ETS2 (Homo sapiens, UniProt P15036 1-469)
# T3 sequence: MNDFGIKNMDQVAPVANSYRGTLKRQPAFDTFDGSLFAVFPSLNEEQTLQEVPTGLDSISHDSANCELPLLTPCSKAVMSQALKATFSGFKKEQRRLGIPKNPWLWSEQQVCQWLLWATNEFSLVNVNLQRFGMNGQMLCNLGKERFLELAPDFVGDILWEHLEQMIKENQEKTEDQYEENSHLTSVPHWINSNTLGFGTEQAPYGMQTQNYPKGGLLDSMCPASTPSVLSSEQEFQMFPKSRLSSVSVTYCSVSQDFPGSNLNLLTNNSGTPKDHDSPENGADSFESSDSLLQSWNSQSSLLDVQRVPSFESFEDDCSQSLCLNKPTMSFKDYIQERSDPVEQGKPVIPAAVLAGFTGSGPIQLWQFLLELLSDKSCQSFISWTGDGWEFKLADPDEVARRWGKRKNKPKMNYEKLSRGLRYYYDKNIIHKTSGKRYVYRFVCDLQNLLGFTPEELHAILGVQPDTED
# How it was run: as §1
# SPDEF = target: T4, SPDEF (Homo sapiens, UniProt O95238 1-335)
# T4 sequence: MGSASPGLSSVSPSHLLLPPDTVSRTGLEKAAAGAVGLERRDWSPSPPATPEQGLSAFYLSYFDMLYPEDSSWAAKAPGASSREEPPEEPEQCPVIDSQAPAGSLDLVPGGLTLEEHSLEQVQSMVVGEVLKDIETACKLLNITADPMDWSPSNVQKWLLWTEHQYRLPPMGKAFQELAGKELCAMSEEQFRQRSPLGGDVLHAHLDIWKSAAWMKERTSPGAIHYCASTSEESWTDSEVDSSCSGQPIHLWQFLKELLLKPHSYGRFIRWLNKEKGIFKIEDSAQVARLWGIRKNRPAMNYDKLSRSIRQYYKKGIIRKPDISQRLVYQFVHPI
# How it was run: as §1
# ETV7 = target: T5, ETV7 (Homo sapiens, UniProt Q9Y603 1-341)
# T5 sequence: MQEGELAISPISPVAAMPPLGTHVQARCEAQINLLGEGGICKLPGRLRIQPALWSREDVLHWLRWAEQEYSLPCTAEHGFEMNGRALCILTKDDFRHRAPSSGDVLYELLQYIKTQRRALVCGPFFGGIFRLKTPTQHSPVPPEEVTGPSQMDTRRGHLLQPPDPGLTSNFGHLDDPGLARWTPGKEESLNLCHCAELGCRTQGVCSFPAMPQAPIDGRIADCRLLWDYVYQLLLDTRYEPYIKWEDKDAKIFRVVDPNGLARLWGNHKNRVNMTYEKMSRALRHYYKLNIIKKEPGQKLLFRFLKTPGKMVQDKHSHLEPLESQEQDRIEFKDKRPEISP
# How it was run: as §1
# ELF5 = target: T6, ELF5 (Homo sapiens, UniProt Q9UKW6-2 1-255)
# T6 sequence: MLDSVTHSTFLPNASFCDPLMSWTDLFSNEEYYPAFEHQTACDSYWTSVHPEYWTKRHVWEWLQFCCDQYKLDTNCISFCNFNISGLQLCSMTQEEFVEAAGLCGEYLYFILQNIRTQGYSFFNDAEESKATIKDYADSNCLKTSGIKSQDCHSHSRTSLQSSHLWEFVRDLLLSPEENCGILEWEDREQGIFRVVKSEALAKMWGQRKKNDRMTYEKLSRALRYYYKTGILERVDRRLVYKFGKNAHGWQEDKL
# How it was run: as §1
# ETV3 = target: T7, ETV3 (Homo sapiens, UniProt P41162-2 1-143)
# T7 sequence: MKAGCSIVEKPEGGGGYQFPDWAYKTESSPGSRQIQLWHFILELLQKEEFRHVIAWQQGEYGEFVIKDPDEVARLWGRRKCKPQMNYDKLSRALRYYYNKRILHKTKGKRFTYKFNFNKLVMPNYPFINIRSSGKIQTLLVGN
# How it was run: as §1
# ETV6 = ETV6 (Homo sapiens, UniProt P41212 1-452)
# How it was run: as §1
# Chain of ETV1 (P50549 whole entry, the tested form may be a part): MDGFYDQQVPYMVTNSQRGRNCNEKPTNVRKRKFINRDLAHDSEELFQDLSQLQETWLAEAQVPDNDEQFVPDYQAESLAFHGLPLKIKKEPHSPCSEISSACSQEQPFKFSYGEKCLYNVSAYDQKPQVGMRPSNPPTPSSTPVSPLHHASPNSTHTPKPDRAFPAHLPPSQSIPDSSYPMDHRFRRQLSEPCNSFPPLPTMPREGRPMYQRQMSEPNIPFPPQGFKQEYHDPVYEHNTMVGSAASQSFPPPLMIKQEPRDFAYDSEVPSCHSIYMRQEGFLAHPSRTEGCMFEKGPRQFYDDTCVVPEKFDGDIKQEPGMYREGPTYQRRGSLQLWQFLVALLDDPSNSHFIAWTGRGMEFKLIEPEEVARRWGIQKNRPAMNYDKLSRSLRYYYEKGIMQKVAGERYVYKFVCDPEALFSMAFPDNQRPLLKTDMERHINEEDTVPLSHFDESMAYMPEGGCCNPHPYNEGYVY
# Chain of ETV6 (P41212 whole entry): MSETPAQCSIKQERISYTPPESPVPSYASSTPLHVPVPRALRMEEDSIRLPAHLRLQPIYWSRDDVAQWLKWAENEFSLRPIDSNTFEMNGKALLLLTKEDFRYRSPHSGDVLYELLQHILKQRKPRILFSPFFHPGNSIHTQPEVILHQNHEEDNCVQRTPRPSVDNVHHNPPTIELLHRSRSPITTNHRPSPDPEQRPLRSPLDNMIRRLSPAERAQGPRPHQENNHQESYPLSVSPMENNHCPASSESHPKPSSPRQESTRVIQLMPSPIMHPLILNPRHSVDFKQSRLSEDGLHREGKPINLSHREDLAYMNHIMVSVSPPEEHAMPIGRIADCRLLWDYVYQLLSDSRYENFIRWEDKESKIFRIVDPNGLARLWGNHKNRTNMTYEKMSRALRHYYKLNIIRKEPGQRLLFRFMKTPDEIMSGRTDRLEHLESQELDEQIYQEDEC
sequence,measurement,setting,value
CTCGAT,binding signal,ETV1,"1.27 fold enrichment (6-mer frequency, TF over GST control)"
same,binding signal,ERF,"1.37 fold enrichment (6-mer frequency, TF over GST control)"
same,binding signal,ETV3L,"1.44 fold enrichment (6-mer frequency, TF over GST control)"
same,binding signal,ETS2,"1.36 fold enrichment (6-mer frequency, TF over GST control)"
same,binding signal,SPDEF,"1.22 fold enrichment (6-mer frequency, TF over GST control)"
same,binding signal,ETV7,"1.31 fold enrichment (6-mer frequency, TF over GST control)"
same,binding signal,ELF5,"1.22 fold enrichment (6-mer frequency, TF over GST control)"
same,binding signal,ETV3,"1.36 fold enrichment (6-mer frequency, TF over GST control)"
same,binding signal,ETV6,"1.3 fold enrichment (6-mer frequency, TF over GST control)"
